Laboratory results from PubChem BioAssay.
A number with no mark means an inactive call. For part of these data: Entries with a potency or affinity are not part of this list. The source made the active and inactive calls. Unless noted, the rule behind the calls is not given here.

Experiments:
[1] = antimalarial activity against Dd2 strain (AID 2302;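 active = growth inhibition above 50% at the single 2 µM test dose, taken to imply half-maximal potency below 2 µM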;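 note: 0% = DMSO untreated growth and 100% = chloroquine plus artemisinin killed control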); conditions: P. falciparum Dd2 in RBCs, LDH growth readout, 72 h; at 2 µM; hits give high values
[2] = human hepatoma cell viability loss – ATP luminescence, cytotoxicity control for P. falciparum antimalarial project, primary screen (AID 2303;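 active = inhibition above 50%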;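 note: 0% = DMSO wells and 100% = digitonin-killed cells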); conditions: HepG2 viability, 24-48 h, at 10 µM, hits give high values
[3] = target: L-lactate dehydrogenase (Plasmodium falciparum (isolate CDC / Honduras)) (UniProt Q27743); test: PfLDH activity inhibition – cell lysate, 3D7 strain, counter-screen for P. falciparum growth inhibition project (AID 2304);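 note: 0% = vehicle and 100% = reference inhibitor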; conditions: P. falciparum 3D7 crude extract, LDH APAD/NBT absorbance; at 2 µM; hits give high values
Sequence of L-lactate dehydrogenase (Plasmodium falciparum (isolate CDC / Honduras)) (Q27743 whole entry, looked up): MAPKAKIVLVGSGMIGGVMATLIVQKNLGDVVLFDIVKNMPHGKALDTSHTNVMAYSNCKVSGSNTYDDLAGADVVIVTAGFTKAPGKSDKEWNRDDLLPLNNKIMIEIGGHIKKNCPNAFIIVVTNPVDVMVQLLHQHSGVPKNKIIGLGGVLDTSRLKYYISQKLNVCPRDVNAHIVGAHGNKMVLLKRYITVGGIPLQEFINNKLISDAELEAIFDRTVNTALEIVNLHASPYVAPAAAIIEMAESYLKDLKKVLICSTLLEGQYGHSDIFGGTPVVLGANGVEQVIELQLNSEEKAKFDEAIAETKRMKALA

[4] = inhibition of 3D7 malaria parasite growth – strain 3D7 (AID 2306);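 note: 0% = DMSO wells and 100% = chloroquine plus artemisinin control wells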; conditions: P. falciparum 3D7 erythrocytic growth, LDH absorbance, 72 h; at 2 µM; hits give high values
[5] = target: Calcium-dependent protein kinase 1 (Plasmodium falciparum (isolate 3D7)) (UniProt P62344); test: PfCDPK1 kinase inhibitors, biochemical, TCAMS library (AID 1159585; cut-off not given, nearly all actives have IC50 up to about 0.98 µM;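 note: inhibitors leave more ATP so luminescence rises with inhibition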); conditions: recombinant PfCDPK1, Kinase-Glo ATP depletion luminescence
Sequence of Calcium-dependent protein kinase 1 (Plasmodium falciparum (isolate 3D7)) (P62344 whole entry, looked up): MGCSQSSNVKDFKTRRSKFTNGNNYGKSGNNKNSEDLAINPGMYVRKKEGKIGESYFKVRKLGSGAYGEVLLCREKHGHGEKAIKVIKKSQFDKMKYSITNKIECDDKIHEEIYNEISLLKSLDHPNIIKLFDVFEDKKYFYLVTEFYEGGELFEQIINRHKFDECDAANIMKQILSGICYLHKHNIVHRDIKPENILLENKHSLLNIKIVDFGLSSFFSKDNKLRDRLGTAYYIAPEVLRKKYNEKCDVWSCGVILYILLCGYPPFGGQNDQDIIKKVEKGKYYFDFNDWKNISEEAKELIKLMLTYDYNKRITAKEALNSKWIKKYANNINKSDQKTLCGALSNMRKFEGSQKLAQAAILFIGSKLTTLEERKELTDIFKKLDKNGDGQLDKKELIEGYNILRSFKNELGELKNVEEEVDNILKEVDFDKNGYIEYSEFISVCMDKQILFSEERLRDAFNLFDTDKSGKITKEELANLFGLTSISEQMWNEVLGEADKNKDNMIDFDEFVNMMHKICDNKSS

[6] = target: Plasmodium falciparum protein kinase 6 (PK6, PF3D7_1337100) (UniProt Q8IDW1); test: PfPK6 kinase inhibitors, biochemical, TCAMS library (AID 1159586); conditions: recombinant PfPK6, Kinase-Glo ATP depletion luminescence
Sequence of Plasmodium falciparum protein kinase 6 (PK6, PF3D7_1337100) (Q8IDW1 1-305): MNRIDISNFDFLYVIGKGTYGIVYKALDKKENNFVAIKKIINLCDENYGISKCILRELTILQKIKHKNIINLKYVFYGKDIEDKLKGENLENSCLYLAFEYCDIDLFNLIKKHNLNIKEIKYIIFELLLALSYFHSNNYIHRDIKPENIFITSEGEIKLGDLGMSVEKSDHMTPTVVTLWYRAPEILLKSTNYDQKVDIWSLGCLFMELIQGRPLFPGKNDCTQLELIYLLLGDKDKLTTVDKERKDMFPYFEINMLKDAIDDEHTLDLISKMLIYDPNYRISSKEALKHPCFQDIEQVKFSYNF

[7] = target: Protein kinase 7 (PK7), Plasmodium falciparum 3D7 (PF3D7_0213400) (UniProt Q7YTF7); test: inhibition of Plasmodium PK7 catalytic activity – biochemical, TCAMS antimalarial set, Kinase-Glo luminescence (AID 1159587); conditions: recombinant PfPK7, Kinase-Glo ATP depletion luminescence
Sequence of Protein kinase 7 (PK7), Plasmodium falciparum 3D7 (PF3D7_0213400) (Q7YTF7 1-343): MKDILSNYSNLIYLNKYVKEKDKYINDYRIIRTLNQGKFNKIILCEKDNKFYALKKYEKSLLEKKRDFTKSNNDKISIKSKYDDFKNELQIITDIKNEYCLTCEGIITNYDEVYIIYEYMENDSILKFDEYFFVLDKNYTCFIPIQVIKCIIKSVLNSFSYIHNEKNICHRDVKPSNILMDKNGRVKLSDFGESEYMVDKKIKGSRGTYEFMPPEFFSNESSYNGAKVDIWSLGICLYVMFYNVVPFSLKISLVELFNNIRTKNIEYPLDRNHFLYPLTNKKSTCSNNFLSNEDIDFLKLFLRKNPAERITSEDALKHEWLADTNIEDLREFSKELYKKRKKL

[8] = target: Calcium-dependent protein kinase 4 (Plasmodium falciparum (isolate 3D7)) (UniProt Q8IBS5); test: PfCDPK4 kinase inhibitors, biochemical, TCAMS library (AID 1159588; cut-off not given, nearly all actives have IC50 up to about 0.91 µM); conditions: recombinant PfCDPK4, Kinase-Glo ATP depletion luminescence
Sequence of Calcium-dependent protein kinase 4 (Plasmodium falciparum (isolate 3D7)) (Q8IBS5 whole entry, looked up): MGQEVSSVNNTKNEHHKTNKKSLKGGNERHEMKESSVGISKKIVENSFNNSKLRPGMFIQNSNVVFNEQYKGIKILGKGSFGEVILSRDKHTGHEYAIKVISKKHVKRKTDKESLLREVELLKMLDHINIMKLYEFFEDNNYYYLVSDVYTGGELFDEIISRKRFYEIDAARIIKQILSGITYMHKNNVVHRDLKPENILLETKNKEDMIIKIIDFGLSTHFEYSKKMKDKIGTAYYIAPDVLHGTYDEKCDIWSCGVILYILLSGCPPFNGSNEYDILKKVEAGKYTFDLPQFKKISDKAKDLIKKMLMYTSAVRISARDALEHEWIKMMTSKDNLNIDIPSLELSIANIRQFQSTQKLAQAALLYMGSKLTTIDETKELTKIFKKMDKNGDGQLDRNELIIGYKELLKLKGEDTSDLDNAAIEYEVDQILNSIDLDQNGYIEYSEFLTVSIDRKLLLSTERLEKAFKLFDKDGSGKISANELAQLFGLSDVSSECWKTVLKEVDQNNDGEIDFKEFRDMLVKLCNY

| Structure (SMILES) | growth inhibition [1] | inhibition [2] | inhibition [3] [%] | growth inhibition [4] | outcome [5] | outcome [6] | outcome [7] | outcome [8] |
| --- | --- | --- | --- | --- | --- | --- | --- | --- |
| O=S(=O)(ON=C1CCc2ccccc21)c1ccc(Cl)cc1 | 79% (active) | -2% | 3 | 100% (active) | inactive | inactive | inactive | inactive |
| Cc1ccc(-c2nc(N3CCN(C(=O)c4ccco4)CC3)c3ccc(Cl)cc3n2)cc1 | 78% (active) | 17% | 3 | 90% (active) | inactive | inactive | inactive | inactive |
| CCN(CC)CCN(Cc1ccc(-c2ccc(C(F)(F)F)cc2)cc1)C(=O)Cn1c(SCc2ccc(F)c(F)c2F)nc(=O)c2c1CCC2 | 96% (active) | 100% (active) | -4 | 91% (active) | inactive | inactive | inactive | inactive |
| NC(=O)c1cccc(CN2Cc3ccccc3OC3(CCN(Cc4c[nH]c5cnccc45)CC3)C2)c1 | 2% | 9% | -2 | 94% (active) | inactive | inactive | inactive | inactive |
| NC(=O)c1ccc(C(=O)Nc2cccc(-c3csc(-c4nc5ccccc5[nH]4)c3)c2)cc1 | 35% | 14% | -4 | 100% (active) | inactive | inactive | inactive | inactive |
| O=S(=O)(NCCN1CCCC1)c1ccc(-c2ccc(CNC3Cc4ccccc4C3)cc2)cc1F | 75% (active) | 33% | -1 | 101% (active) | inactive | inactive | inactive | inactive |
| Cc1cc(Nc2ccc(C(C)(C)C)cc2)c2[nH]ncc2n1 | 63% (active) | 31% | 0 | 83% (active) | inactive | inactive | inactive | inactive |
| COc1ccc2nccc(N3CCC(NCCNCc4ccc5c(n4)NC(=O)CO5)C3)c2n1 (configuration not stated) | 47% | 0% | 3 | 100% (active) | inactive | inactive | inactive | inactive |
| O=C(Nc1cccc(-c2ccc(-c3nc4ccc(C(F)(F)F)cc4[nH]3)s2)c1)c1cnc[nH]1 | 36% | 55% (active) | -3 | 89% (active) | inactive | inactive | inactive | inactive |
| COCCNCc1ccc(-c2cccc(CN(C(=O)NCCc3ccccc3)C3CCN(Cc4ccccc4)CC3)c2)cc1 | 90% (active) | 25% | -4 | 88% (active) | inactive | inactive | inactive | inactive |
| Nc1nc(N)c2cc(CNc3ccc(Cl)c(Cl)c3)ccc2n1 | 55% (active) | 62% (active) | 5 | 93% (active) | inactive | inactive | inactive | inactive |
| CC(C)CNC(=O)c1cncc(-c2cccc(CNC3Cc4ccccc4C3)c2)c1 | 19% | 4% | 1 | 100% (active) | inactive | inactive | inactive | inactive |
| O=C(Nc1ccc(Cl)cc1)c1cccc(S(=O)(=O)NC2CCN(CC3CCCCC3)C2)c1 (configuration not stated) | 41% | 80% (active) | -2 | 90% (active) | inactive | inactive | inactive | inactive |
| c1cc(CNCCc2ccncc2)cc(-c2cccc(-c3nc4ccccc4[nH]3)c2)c1 | 88% (active) | 21% | 1 | 100% (active) | inactive | inactive | inactive | inactive |
| FC(F)(F)c1ccc2nccc(NN=Cc3ccccc3Cl)c2c1 | 83% (active) | -6% | 5 | 101% (active) | inactive | inactive | inactive | inactive |
| CCN1CCCC1CN(Cc1ccc(-c2ccc(C(F)(F)F)cc2)cc1)C(=O)Cn1c(CCc2cccc(F)c2F)nc(=O)c2ccccc21 (configuration not stated) | 51% (active) | 40% | 2 | 94% (active) | inactive | inactive | inactive | inactive |
| Cn1nc(-c2cccc(CNCc3ccccc3)c2)c2cnc(NC3CCCC3)nc21 | 11% | 5% | 1 | 85% (active) | inactive | inactive | inactive | inactive |
| CNC(=O)c1ccc2nc(C3CC3)n(CC3CCN(S(=O)(=O)c4cccc(Cl)c4)CC3)c2c1 | 100% (active) | -6% | 3 | 100% (active) | inactive | inactive | inactive | inactive |
| CSc1nnc2n(Cc3ccccc3)c(=O)c3c(n12)-c1ccccc1CC31CCCCC1 | -6% | 0% | 1 | 93% (active) | inactive | inactive | inactive | inactive |
| COc1ccc2c(c1)ncn2-c1cc(OCc2ccncc2Br)c(C(N)=O)s1 | 50% (active) | 14% | -2 | 95% (active) | inactive | inactive | inactive | inactive |

| Structure (SMILES) | growth inhibition [1] | inhibition [2] | inhibition [3] [%] | growth inhibition [4] | outcome [5] | outcome [6] | outcome [7] | outcome [8] |
| --- | --- | --- | --- | --- | --- | --- | --- | --- |
| COc1ccc(NC(=O)NC2CCN(c3ccnc4cc(Cl)ccc34)C2)cc1 (configuration not stated) | 69% (active) | 10% | -2 | 101% (active) | inactive | inactive | inactive | inactive |
| CCCCN(C(=O)c1ccccc1C)c1nnc(-c2ccccc2C)s1 | 94% (active) | 10% | 2 | 92% (active) | inactive | inactive | inactive | inactive |
| CCCCc1ccc(S(=O)(=O)Nc2ccc3c(c2)CCN(Cc2c[nH]c4cnccc24)CC3)cc1 | 12% | 41% | -5 | 99% (active) | inactive | inactive | inactive | inactive |
| O=C(/C=C/c1ccc([N+](=O)[O-])cc1)N1CCC(NS(=O)(=O)c2ccc(Br)cc2)CC1 | 5% | 0% | -4 | 93% (active) | inactive | inactive | inactive | inactive |
| CN1CCCN(Cc2ccc(-c3ccc(NC(=O)c4ccc(C#N)cc4)cc3)cc2)CC1 | 28% | 30% | 4 | 91% (active) | inactive | inactive | inactive | inactive |
| c1ccc(CN2CCC(NCc3ccccc3-c3ccc(CNCc4ccc5c(c4)OCO5)cc3)CC2)cc1 | 49% | 26% | 3 | 102% (active) | inactive | inactive | inactive | inactive |
| CC(Cc1ccc(NC(=O)COc2ccc(CC(C)NCCc3cccc(Cl)c3)cc2)cc1)NCCc1cccc(Cl)c1 (configuration not stated) | 98% (active) | 100% (active) | 4 | 105% (active) | inactive | inactive | inactive | inactive |
| N=C(N)c1ccc(OCc2cccc(COc3ccc(C(=N)N)cc3I)c2)c(I)c1 | 100% (active) | 7% | 2 | 102% (active) | inactive | inactive | inactive | inactive |
| N#Cc1cccc(-c2ccc(C(=O)Nc3ccc4c(c3)CCN(C3CCC3)CC4)cn2)c1 | 5% | 26% | -2 | 96% (active) | inactive | inactive | inactive | inactive |
| Cc1ccc(NS(=O)(=O)c2ccc(-c3ccccc3)cc2)c(Cn2cnc(N3CCCNCC3)cc2=O)c1 | 33% | 10% | 4 | 87% (active) | inactive | inactive | inactive | inactive |
| CCOC(=O)c1ccc(-c2c(C(F)(F)F)noc2-c2cc(CC)c(OC)cc2O)o1 | 95% (active) | -7% | 1 | 100% (active) | inactive | inactive | inactive | inactive |
| CCC(C(=O)Nc1ccccc1)n1nc(-c2ccc(C)c(S(=O)(=O)N3CCCCC3)c2)ccc1=O (configuration not stated) | 67% (active) | -2% | 4 | 85% (active) | inactive | inactive | inactive | inactive |
| C=CCOC(=O)N1CCC(CNCc2ccc(-c3ccc(-c4nc5ccccc5[nH]4)s3)cc2)C1 (configuration not stated) | 76% (active) | 29% | -2 | 101% (active) | inactive | inactive | inactive | inactive |
| CC(=O)N[C@H](C(=O)Nc1ccc(-c2ccc(-c3nc4ccc(C(F)(F)F)cc4[nH]3)s2)cc1)C(C)C | 61% (active) | 42% | 2 | 88% (active) | inactive | inactive | inactive | inactive |
| O=C(/C=C/c1ccc(C(F)(F)F)cc1)NCCCCCN1CCCN(C(=O)Nc2ccc(Cl)c(C(F)(F)F)c2)CC1 | 31% | 64% (active) | 4 | 99% (active) | inactive | inactive | inactive | inactive |
| CCCCCN1CCCC(CNS(=O)(=O)c2ccc(C(=O)Nc3ccc(C(F)(F)F)cc3)cc2)C1 (configuration not stated) | -9% | 51% (active) | -2 | 94% (active) | inactive | inactive | inactive | inactive |
| O=C(N[C@@H](Cc1ccccc1)C(=O)NCCN1CCCCC1)c1ccc(O)c(-c2ccc(Cl)c(Cl)c2)c1 | 97% (active) | 6% | -3 | 99% (active) | inactive | inactive | inactive | inactive |
| Nc1cccc(CNCc2cccc(-c3ccc(-c4nc5ccccc5[nH]4)cc3)c2)c1 | 92% (active) | -1% | -2 | 101% (active) | inactive | inactive | inactive | inactive |
| COc1ccc2nccc([C@@H](O)CN3CCC(NCc4ccc5c(c4)NC(=O)CS5)CC3)c2n1 | 34% | 1% | -3 | 101% (active) | inactive | inactive | inactive | inactive |
